In the library only some 6.9% were active in any assay of this set; here they are far more common.
MPTP inh – mitochondrial permeability transition pore inhibitors, primary screen, biochemical, isolated mouse mitochondria, absorbance; Ca2+ swelling absorbance, 30 min; AID 602449, 2012; inhibition, % at 10 µM; hit rate 1.4% among 360,000;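 active means inhibition of 50% or more, scaled per plate between neutral and stimulator controls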;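 further: 0% = DMSO wells given calcium and 100% = 1 mM EGTA wells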
Mdm2-MdmX inh – inhibitors of human Mdm2-MdmX association, primary screen, cell-based, luminescence, split luciferase, SaOS-2, uHTS | inhibition, % at 8 µM | hit rate 3% among 330,000 | SaOS-2 split-luciferase Mdm2/MdmX complementation | Protein Mdm4 (Homo sapiens) + E3 ubiquitin-protein ligase Mdm2 (Homo sapiens), …;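 active means inhibition of at least 50% at 8 µM in the primary screen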
Target sequence (O15151 whole entry, looked up): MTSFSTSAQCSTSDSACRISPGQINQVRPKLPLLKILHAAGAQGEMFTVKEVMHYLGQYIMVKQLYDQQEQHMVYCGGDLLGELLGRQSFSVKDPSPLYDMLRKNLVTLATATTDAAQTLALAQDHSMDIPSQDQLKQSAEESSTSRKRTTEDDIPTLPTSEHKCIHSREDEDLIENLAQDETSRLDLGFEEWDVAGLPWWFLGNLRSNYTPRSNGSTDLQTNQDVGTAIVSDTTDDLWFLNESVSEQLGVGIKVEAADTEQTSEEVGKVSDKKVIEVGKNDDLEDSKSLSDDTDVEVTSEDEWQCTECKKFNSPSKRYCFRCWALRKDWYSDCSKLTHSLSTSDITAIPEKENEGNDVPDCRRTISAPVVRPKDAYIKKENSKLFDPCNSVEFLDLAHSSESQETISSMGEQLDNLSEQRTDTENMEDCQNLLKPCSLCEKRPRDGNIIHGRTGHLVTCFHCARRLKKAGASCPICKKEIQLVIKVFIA
Target sequence (Q00987 whole entry, looked up): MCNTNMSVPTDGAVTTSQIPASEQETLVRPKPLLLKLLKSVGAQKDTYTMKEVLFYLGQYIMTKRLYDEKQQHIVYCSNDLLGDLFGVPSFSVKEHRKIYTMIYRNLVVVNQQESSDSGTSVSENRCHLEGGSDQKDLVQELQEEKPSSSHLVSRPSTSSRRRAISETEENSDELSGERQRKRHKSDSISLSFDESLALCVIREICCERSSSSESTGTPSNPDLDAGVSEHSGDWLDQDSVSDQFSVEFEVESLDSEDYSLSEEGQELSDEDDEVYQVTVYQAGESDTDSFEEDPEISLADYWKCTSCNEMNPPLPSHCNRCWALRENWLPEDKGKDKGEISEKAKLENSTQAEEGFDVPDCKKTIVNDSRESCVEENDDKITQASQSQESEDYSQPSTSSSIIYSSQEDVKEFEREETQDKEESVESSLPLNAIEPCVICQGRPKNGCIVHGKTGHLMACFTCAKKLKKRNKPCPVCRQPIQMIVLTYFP
GRIN3A LBD mod – binders of NR3A ligand-binding domain, primary screen, biophysical, differential scanning fluorimetry, uHTS; AID 1259313, 2017; Tm shift relative to glycine control, % at 25 µM; NR3A LBD differential scanning fluorimetry, Tm shift; 0% = protein alone, 100% = glycine-bound protein; hit rate 2.5% among 340,000; Glutamate receptor ionotropic, NMDA 3A (GRIN3A) ligand-binding domain;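 active means melting temperature shift of at least 10% of the positive control shift, at one fixed dose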
CSC inhib – cancer stem cell viability inhibitors, primary screen, luminescence. hit rate 1.1% among 300,000. AID 2717, 2010. inhibition, % at 7.5 µM. cancer stem cell-like cells viability; in the data active means inhibition above about 75%; tested in HMLE shEcad cells
Beta cell apopt – inhibitors of cytokine-induced beta cell apoptosis, primary screen, luminescence | hit rate 0.8% among 300,000 | protection from apoptosis, % (test concentration not listed) | INS-1E cytokine-induced death, ATP luminescence, 48 h; percent of positive-control rescue, neutral wells zero;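 active means Every replicate reaches about 75%, or at least half do and their mean reaches it too, limit read from the data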;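 further: 0% = cytokine-treated negative control wells and 100% = positive control rescue; higher means more ATP so stronger rescue from cytokine killing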
SKKanGAS inh – S. pyogenes SKKanGAS growth inhibitors in kanamycin, primary screen, streptokinase expression inhibitor project, SKKanGAS strain, BacTiter-Glo luminescence; inhibition, % at 7.5 µM; hit rate 1.3% among 300,000; 6 h;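 active means mean replicate score, as percent of positive control median, at least 50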;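 further: strain carries kanamycin resistance gene driven by streptokinase promoter and grows in 40 µg/ml kanamycin; loss of luminescence reflects streptokinase promoter inhibition or plain growth inhibition; 0% = median of DMSO wells and 100% = positive control at its reference dose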
MPTP counter – fluorescence retest of MPTP screen hits in isolated mitochondria, single concentration | shares compounds with MPTP inh | membrane potential, Rhodamine 123 fluorescence | inhibition, % at 10 µM | hit rate 78% among 5,000; in the data active means inhibition above about 22%;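 further: 0% = DMSO vehicle and 100% = positive control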
MPTP abs DR – mitochondrial permeability transition pore inhibitors, dose response, biochemical, absorbance, uHTS hits; shares compounds with MPTP inh; isolated mitochondria swelling; IC50, µM; hit rate 58% among 780; in the data active means IC50 below about 20 µM
MPTP counter DR – fluorescent counter-screen in isolated mitochondria, dose response, counter-screen for MPTP inhibitor project, biochemical, fluorescence, uHTS hits. shares compounds with MPTP inh. isolated mitochondria counterscreen, fluorescence read-out. IC50, µM. hit rate 49% among 780; in the data active means IC50 below about 80 µM
Starred values were filed as active, the others as inactive; i = inactive; . = not tested or not shown.

SMILES	MPTP inh	Mdm2-MdmX inh	GRIN3A LBD mod	CSC inhib	Beta cell apopt	SKKanGAS inh	MPTP counter	others
Cc1ccccc1-c1nn(-c2ccc(F)cc2F)cc1CNCCCN(C)C	86.6*	33.8	-0.6	12.6	1.6	3.9	-12.4
CCOC(=O)[C@@H]1[C@H]2COc3ccc(Br)cc3[C@@H]2N2C(=O)N(c3ccc(OC)cc3)C(=O)[C@@]12C	-0.5	24.1	3.0	-19.5	4.1	.	.
N#CCCn1nc(-c2ccc([N+](=O)[O-])cc2)cc1Nc1ccccc1NC(=O)C(F)(F)F	92.9*	11.2	-3.9	-8.5	-6.0	0.5	91.4*
COc1ccc(-c2ccc3oc(-c4ccsc4)cc(=O)c3c2)cc1F	4.1	-38.0	-17.3	-2.5	-5.7	.	.
COCCOC(=O)c1[nH]c2c(c1C)C(=O)CC(c1cccs1)C2 (centres undefined)	3.5	.	-2.1	.	.	-2.7	.
O=c1cc(CSc2nnnn2-c2ccccc2)nc(Nc2ccc(F)cc2)[nH]1	56.1*	-10.7	9.5	9.0	1.1	0.1	83.9*
CCCc1cc(=O)[nH]c(SCc2cc(Cl)ccc2OC(F)F)n1	71.3*	14.2	-12.6	19.8	1.7	0.9	54.7*
CC1(C)C2CC=C(/C=N/NC(=O)c3ccccc3O)C1C2 (centres undefined)	50.1*	16.4	-8.1	-2.9	-9.8	-5.8	71.0*
CCOC(=O)C1=C(C)NC(=O)NC1c1ccc([N+](=O)[O-])o1 (centres undefined)	0.0	-12.9	-1.0	-14.2	2.1	5.3	.
COCCCNCCCCOc1ccc(Br)cc1C	63.3*	33.5	-5.2	49.8	-1.1	3.5	-13.2	MPTP abs DR=8.65*;MPTP counter DR=>80
CCCCn1c(N)c(-c2nc3ccccc3s2)c2c([N+](=O)[O-])nn(CC)c(=O)c21	92.2*	38.7	-4.0	-4.6	5.3	6.5	-5.2	MPTP abs DR=19.8*;MPTP counter DR=18.4*
CCc1ccc(NC(=O)CSc2nc3ncc(Br)cc3[nH]2)cc1	53.8*	19.7	4.4	28.1	12.5	4.6	87.6*
CC(C)=CCC/C(C)=C/CNC(=O)C[C@H]1C[C@H](C(=O)N2CCOCC2)[C@@]2(C)c3[nH]c4cc(-c5ccco5)ccc4c3CCN2C1=O	-1.4	36.6	-3.4	.	.	.	.
Cc1cccc2sc(N(CCN(C)C)C(=O)C3CCN(S(=O)(=O)c4cccs4)CC3)nc12	72.1*	21.3	-11.5	.	-9.1	41.0	-18.5	MPTP abs DR=i;MPTP counter DR=>80
COc1ccc(C2c3ccc(O)cc3Oc3ncn(Cc4ccccc4)c(=N)c32)cc1OC (centres undefined)	0.2	17.7	0.6	-3.8	9.0	0.1	.
O=C(Nc1ccc(F)cc1)Nc1nnc(Cc2ccccc2F)s1	58.3*	31.1	-1.0	.	.	-1.0	76.9*
COc1ccc(NC(=S)NNC(=S)Nc2cccc(C(F)(F)F)c2)cc1	68.6*	26.8	33.6*	67.8	23.3	7.3	72.0*
CSCC(=O)NC1CCCc2c1cnn2-c1ccc(C)c(C)c1 (centres undefined)	1.0	2.5	-4.4	-13.0	-2.4	0.0	.
C=CCn1c(C)cc(C(=O)CN2C(=O)NC3(CCCc4ccccc43)C2=O)c1C (centres undefined)	-6.1	-34.0	-0.1	-10.3	-3.4	0.6	.
O=C(NCC1CC1)c1cc([N+](=O)[O-])cc([N+](=O)[O-])c1	-0.8	27.2	0.5	-13.9	-13.1	5.9	.
CN(C)N(C(=O)c1cc(-c2cccs2)nn1-c1ccccc1)C1CCS(=O)(=O)C1 (centres undefined)	1.1	13.1	1.1	.	.	.	.
CCN(C(=O)COC(=O)c1ccc([N+](=O)[O-])o1)c1cccc2ccccc12	-1.6	2.7	1.8	19.9	0.3	.	.
CCN(CC)CCCCCC(=O)Nc1ccccc1C(=O)Nc1ccccc1	-1.6	15.6	-0.2	-8.7	-1.5	-4.7	.
